# Tests used:
# Assay in all cases: DAPPL (digital affinity profiling via proximity ligation, sequencing); 10 mM Tris-HCl pH 7.5, 50 mM NaCl, 1 mM DTT, 4% glycerol, room temperature, 30 min; GST-TFs on glutathione beads, 16-mer random dsDNA library, 0.1% formaldehyde crosslink after washing; high values mean tight binding
# FLI1 = target: T1, FLI1 (Homo sapiens, UniProt Q01543 1-452); settings: protein: recombinant; tags: N-terminal GST; dsDNA, one strand shown
# T1 sequence: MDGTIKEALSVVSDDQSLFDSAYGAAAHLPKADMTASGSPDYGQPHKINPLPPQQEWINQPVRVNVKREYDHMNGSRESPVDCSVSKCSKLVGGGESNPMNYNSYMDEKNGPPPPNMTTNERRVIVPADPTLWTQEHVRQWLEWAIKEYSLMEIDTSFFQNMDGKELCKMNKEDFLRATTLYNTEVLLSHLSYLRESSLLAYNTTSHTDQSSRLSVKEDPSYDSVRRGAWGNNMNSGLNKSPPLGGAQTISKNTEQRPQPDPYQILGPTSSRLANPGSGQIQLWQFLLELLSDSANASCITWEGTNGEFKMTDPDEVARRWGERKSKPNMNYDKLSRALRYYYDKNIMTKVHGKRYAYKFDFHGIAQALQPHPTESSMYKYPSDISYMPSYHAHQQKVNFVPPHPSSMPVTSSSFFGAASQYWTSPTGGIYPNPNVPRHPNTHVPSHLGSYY
# Outline: (§1)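 GST fusions of human transcription factors were expressed in yeast and captured with glutathione beads. Once given DNA barcodes and pooled alongside a tag-only sample, they were incubated for 30 min at room temperature with 200 nmole of a random double-stranded 16-mer DNA library in Tris/NaCl/DTT/glycerol buffer, then washed, crosslinked (0.1% formaldehyde), proximity-ligated, PCR-amplified and sequenced on an Illumina NextSeq500. The binding signal of each hexamer is its read frequency for a factor divided by its frequency for the tag-only sample.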
# ELK1 = target: T2, ELK1 (Homo sapiens, UniProt P19419 1-428); settings: protein: recombinant; tags: N-terminal GST; dsDNA, one strand shown
# T2 sequence: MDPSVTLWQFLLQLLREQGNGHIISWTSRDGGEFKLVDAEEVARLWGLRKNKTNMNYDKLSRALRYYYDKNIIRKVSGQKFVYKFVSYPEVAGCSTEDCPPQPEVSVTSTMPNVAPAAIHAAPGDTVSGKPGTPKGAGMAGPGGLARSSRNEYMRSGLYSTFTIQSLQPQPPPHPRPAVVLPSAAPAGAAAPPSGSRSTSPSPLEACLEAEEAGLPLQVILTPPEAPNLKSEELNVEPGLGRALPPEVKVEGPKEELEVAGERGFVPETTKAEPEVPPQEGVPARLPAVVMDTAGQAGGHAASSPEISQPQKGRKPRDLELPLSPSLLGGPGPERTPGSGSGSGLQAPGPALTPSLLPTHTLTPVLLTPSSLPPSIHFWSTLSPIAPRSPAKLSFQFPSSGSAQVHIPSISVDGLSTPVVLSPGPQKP
# Outline: as §1
# GABPA = target: T3, GABPA (Homo sapiens, UniProt Q06546 1-454); settings: protein: recombinant; tags: N-terminal GST; dsDNA, one strand shown
# T3 sequence: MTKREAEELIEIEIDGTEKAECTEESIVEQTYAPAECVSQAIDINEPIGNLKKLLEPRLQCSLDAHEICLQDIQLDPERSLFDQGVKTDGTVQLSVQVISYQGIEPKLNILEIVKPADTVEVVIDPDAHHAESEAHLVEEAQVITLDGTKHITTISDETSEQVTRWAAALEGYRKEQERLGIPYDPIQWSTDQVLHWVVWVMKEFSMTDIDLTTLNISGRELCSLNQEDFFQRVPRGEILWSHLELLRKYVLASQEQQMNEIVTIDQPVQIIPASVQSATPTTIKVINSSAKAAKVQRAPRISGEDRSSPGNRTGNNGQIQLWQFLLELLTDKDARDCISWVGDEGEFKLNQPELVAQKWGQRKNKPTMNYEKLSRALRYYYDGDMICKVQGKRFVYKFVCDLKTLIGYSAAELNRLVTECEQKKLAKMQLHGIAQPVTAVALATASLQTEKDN
# Outline: as §1
# ERG = target: T4, ERG (Homo sapiens, UniProt P11308 1-479); settings: protein: recombinant; tags: N-terminal GST; dsDNA, one strand shown
# T4 sequence: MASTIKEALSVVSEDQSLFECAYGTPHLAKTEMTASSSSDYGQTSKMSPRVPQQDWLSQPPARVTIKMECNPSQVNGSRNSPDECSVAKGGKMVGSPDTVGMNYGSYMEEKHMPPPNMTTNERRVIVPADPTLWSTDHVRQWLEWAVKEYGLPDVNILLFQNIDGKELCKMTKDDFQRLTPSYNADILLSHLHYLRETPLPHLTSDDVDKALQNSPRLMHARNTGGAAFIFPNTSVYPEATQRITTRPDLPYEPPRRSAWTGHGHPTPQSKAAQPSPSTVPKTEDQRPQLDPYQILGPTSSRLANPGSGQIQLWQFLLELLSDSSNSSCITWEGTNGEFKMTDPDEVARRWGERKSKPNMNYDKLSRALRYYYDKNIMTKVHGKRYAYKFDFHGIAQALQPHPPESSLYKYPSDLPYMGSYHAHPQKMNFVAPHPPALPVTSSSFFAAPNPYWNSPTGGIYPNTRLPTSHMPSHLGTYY
# Outline: as §1
# ELF1 = ELF1 (Homo sapiens, UniProt P32519 1-619); settings: protein: recombinant; tags: N-terminal GST; dsDNA, one strand shown
# Outline: as §1
# EHF = target: T5, EHF (Homo sapiens, UniProt Q9NZC4 1-300); settings: protein: recombinant; tags: N-terminal GST; dsDNA, one strand shown
# T5 sequence: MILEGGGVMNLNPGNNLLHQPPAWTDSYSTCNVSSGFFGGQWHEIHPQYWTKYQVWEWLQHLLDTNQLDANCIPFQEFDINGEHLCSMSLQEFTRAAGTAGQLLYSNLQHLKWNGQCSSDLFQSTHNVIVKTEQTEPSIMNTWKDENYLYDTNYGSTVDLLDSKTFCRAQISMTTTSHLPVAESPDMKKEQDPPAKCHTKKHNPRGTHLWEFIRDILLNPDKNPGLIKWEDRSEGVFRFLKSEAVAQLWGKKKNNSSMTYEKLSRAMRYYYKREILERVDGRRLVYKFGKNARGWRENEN
# Outline: as §1
# SPI1 = SPI1 (Homo sapiens, UniProt P17947 1-270); settings: protein: recombinant; tags: N-terminal GST; dsDNA, one strand shown
# Outline: as §1
# SPIB = SPIB (Homo sapiens, UniProt Q01892 1-262); settings: protein: recombinant; tags: N-terminal GST; dsDNA, one strand shown
# Outline: as §1
# ELK3 = target: T6, ELK3 (Homo sapiens, UniProt P41970 1-407); settings: protein: recombinant; tags: N-terminal GST; dsDNA, one strand shown
# T6 sequence: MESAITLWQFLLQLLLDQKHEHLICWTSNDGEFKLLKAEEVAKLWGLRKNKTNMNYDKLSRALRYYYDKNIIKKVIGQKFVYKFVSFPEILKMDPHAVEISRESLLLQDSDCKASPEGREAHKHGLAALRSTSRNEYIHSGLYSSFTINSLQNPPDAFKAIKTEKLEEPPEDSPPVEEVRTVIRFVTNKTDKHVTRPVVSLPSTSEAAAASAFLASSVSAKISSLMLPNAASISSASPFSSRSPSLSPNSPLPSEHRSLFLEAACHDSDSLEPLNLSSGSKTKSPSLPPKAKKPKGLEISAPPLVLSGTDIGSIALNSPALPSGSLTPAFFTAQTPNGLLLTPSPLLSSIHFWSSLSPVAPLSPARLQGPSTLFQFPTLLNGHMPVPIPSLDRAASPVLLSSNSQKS
# Outline: as §1
# FEV = target: T7, FEV (Homo sapiens, UniProt Q99581 1-238); settings: protein: recombinant; tags: N-terminal GST; dsDNA, one strand shown
# T7 sequence: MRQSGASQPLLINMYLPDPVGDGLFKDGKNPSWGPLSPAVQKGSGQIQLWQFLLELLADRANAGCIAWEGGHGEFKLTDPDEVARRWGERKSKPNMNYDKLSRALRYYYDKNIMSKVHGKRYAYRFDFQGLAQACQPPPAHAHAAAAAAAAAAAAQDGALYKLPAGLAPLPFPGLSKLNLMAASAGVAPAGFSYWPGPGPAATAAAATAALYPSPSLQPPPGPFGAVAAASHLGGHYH
# Outline: as §1
# ETV5 = ETV5 (Homo sapiens, UniProt P41161 1-510); settings: protein: recombinant; tags: N-terminal GST; dsDNA, one strand shown
# Outline: as §1
# HSF1 = HSF1 (Homo sapiens, UniProt Q00613 1-529); settings: protein: recombinant; tags: N-terminal GST; chain copies: 3; dsDNA, one strand shown
# Outline: as §1
# SPIC = target: T8, SPIC (Homo sapiens, UniProt Q8N5J4 1-248); settings: protein: recombinant; tags: N-terminal GST; dsDNA, one strand shown
# T8 sequence: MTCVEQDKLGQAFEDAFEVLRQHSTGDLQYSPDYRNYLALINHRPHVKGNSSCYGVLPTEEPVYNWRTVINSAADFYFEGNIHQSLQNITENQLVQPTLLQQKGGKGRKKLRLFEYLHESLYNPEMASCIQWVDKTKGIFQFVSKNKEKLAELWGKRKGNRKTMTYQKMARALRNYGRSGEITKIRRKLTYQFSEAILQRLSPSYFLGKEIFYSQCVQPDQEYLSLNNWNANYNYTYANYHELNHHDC
# Outline: as §1
# ELF4 = ELF4 (Homo sapiens, UniProt Q99607 1-663); settings: protein: recombinant; tags: N-terminal GST; dsDNA, one strand shown
# Outline: as §1
# ELK4 = target: T9, ELK4 (Homo sapiens, UniProt P28324-2 1-405); settings: protein: recombinant; tags: N-terminal GST; dsDNA, one strand shown
# T9 sequence: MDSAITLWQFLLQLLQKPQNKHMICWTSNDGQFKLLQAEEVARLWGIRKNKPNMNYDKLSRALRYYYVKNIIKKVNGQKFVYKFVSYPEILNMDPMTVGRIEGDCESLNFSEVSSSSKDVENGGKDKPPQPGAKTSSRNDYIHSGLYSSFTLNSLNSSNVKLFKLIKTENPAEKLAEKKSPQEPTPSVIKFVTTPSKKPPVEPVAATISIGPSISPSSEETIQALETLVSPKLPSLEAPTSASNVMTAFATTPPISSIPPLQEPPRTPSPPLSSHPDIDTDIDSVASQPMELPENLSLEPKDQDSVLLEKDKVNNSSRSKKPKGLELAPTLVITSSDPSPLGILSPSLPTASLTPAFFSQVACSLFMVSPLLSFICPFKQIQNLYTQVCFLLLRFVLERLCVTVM
# Outline: as §1
# ETV2 = target: T10, ETV2 (Homo sapiens, UniProt O00321 1-342); settings: protein: recombinant; tags: N-terminal GST; dsDNA, one strand shown
# T10 sequence: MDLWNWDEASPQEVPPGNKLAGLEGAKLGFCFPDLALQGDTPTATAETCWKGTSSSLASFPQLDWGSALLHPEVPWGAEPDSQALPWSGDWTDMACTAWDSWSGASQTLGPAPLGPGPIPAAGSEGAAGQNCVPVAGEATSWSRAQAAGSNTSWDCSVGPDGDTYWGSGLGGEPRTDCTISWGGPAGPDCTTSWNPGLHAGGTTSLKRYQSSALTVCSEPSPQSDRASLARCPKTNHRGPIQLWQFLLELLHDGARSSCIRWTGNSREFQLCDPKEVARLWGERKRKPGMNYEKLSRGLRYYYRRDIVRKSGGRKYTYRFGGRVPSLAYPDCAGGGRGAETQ
# Outline: as §1
# ELF3 = target: T11, ELF3 (Homo sapiens, UniProt P78545 1-371); settings: protein: recombinant; tags: N-terminal GST; dsDNA, one strand shown
# T11 sequence: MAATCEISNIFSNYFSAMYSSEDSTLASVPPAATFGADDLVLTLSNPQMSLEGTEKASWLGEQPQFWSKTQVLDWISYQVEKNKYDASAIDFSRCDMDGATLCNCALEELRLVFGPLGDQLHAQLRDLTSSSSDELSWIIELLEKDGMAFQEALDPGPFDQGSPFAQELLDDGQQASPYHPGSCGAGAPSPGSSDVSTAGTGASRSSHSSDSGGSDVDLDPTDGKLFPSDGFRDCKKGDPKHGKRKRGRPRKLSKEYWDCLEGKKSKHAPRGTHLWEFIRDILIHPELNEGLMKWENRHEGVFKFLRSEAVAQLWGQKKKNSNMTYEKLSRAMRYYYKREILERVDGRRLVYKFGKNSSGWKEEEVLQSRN
# Outline: as §1
# CRX = CRX (Homo sapiens, UniProt O43186 1-299); settings: protein: recombinant; tags: N-terminal GST; dsDNA, one strand shown
# Outline: as §1
# ETV1 = ETV1 (Homo sapiens, UniProt P50549 1-477); settings: protein: recombinant; tags: N-terminal GST; dsDNA, one strand shown
# Outline: as §1
# Sequence of CRX (O43186 whole entry): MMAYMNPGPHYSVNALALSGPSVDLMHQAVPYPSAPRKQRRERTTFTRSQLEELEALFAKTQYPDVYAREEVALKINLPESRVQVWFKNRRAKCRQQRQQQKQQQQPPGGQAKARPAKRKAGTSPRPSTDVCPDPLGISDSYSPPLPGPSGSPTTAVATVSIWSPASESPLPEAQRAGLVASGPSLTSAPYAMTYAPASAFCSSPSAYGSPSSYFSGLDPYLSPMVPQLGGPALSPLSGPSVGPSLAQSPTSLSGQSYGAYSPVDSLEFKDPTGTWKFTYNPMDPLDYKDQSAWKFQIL
# Sequence of ELF4 (Q99607 whole entry): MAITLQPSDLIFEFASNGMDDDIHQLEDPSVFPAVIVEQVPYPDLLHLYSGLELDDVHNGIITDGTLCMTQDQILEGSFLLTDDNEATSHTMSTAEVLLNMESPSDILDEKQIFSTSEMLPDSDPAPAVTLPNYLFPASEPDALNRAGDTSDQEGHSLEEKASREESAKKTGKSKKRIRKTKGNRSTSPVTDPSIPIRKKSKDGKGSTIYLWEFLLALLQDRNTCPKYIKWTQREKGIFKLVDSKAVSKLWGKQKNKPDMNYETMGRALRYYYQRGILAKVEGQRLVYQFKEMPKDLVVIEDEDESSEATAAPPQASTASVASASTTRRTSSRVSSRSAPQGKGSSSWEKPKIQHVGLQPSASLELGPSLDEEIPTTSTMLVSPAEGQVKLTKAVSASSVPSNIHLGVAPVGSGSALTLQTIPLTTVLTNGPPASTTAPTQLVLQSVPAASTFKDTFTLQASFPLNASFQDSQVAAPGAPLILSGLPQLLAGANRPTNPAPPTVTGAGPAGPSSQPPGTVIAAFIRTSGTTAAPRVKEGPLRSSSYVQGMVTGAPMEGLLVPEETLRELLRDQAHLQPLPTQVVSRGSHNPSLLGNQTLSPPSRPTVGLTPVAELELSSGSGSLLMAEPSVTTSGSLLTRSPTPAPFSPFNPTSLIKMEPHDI
# Sequence of HSF1 (Q00613 whole entry): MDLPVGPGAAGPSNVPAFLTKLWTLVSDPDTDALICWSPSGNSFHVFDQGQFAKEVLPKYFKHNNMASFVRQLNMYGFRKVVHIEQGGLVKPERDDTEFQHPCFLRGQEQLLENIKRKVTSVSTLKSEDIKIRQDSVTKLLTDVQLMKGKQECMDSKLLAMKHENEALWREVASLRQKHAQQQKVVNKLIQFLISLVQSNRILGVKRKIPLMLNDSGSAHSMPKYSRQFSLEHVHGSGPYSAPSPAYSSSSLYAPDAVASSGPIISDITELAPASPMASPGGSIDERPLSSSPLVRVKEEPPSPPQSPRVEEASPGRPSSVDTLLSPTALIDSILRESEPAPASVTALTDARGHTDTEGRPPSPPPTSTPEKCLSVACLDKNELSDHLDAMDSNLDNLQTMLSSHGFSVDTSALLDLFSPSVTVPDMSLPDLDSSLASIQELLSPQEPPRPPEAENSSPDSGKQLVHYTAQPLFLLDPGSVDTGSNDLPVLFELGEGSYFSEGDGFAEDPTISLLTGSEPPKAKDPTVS
# Sequence of ETV1 (P50549 whole entry): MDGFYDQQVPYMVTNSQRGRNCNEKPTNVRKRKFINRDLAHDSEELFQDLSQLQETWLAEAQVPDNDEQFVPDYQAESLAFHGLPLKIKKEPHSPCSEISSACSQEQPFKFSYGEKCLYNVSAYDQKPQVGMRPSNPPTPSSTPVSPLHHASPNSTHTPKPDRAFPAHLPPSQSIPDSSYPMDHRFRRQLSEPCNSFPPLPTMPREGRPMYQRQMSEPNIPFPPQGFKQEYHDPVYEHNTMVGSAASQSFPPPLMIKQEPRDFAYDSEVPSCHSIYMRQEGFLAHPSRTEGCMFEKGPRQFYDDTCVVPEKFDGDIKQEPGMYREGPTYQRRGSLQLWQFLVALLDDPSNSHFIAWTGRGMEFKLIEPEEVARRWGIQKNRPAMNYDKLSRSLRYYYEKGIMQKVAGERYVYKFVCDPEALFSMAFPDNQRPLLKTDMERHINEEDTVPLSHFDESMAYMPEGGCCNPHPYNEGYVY
# Sequence of SPIB (Q01892 whole entry): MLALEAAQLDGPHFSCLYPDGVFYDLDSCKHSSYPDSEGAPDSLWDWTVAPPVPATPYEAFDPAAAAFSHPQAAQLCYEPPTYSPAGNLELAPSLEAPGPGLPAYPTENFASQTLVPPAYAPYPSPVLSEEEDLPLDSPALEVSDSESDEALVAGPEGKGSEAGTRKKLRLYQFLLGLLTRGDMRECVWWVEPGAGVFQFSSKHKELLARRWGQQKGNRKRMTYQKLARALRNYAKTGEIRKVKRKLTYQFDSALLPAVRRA
# Sequence of ETV5 (P41161 whole entry): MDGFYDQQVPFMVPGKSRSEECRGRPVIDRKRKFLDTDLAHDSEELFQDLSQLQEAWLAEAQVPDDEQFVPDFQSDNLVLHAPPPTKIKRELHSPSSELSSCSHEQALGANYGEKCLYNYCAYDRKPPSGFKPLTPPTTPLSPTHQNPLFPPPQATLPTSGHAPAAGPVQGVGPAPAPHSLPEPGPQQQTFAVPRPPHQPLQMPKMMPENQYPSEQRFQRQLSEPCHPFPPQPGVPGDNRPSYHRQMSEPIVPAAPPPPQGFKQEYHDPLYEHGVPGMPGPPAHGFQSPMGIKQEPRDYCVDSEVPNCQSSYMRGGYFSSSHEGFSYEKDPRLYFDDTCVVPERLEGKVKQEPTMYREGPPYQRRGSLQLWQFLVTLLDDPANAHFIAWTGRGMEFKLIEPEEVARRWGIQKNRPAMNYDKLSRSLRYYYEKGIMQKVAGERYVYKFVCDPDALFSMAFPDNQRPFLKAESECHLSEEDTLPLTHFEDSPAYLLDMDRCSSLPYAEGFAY
# Sequence of ELF1 (P32519 whole entry): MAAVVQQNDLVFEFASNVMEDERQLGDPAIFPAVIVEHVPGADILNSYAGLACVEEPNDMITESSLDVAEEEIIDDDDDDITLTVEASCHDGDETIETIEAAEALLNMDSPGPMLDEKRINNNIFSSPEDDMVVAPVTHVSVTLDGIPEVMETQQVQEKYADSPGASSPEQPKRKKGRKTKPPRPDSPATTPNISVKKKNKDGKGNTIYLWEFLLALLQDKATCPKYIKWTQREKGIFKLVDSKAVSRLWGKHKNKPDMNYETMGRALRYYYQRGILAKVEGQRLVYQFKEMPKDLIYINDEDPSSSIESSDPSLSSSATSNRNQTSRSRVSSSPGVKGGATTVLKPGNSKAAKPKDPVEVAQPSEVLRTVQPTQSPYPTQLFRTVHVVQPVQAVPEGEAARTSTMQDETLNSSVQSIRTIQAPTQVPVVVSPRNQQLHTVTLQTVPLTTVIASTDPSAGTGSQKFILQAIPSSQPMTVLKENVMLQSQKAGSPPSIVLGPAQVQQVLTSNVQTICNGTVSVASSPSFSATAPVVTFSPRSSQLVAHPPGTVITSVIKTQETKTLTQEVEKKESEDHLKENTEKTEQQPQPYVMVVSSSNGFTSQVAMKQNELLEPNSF
sequence,measurement,setting,value
GTCTCA,binding signal,FLI1,"1.34 fold enrichment (6-mer frequency, TF over GST control)"
same,binding signal,ELK1,"1.32 fold enrichment (6-mer frequency, TF over GST control)"
same,binding signal,GABPA,"1.35 fold enrichment (6-mer frequency, TF over GST control)"
same,binding signal,ERG,"1.36 fold enrichment (6-mer frequency, TF over GST control)"
same,binding signal,ELF1,"1.41 fold enrichment (6-mer frequency, TF over GST control)"
same,binding signal,EHF,"1.32 fold enrichment (6-mer frequency, TF over GST control)"
same,binding signal,SPI1,"1.39 fold enrichment (6-mer frequency, TF over GST control)"
same,binding signal,SPIB,"1.41 fold enrichment (6-mer frequency, TF over GST control)"
same,binding signal,ELK3,"1.32 fold enrichment (6-mer frequency, TF over GST control)"
same,binding signal,FEV,"1.25 fold enrichment (6-mer frequency, TF over GST control)"
same,binding signal,ETV5,"1.4 fold enrichment (6-mer frequency, TF over GST control)"
same,binding signal,HSF1,"1.01 fold enrichment (6-mer frequency, TF over GST control)"
same,binding signal,SPIC,"1.4 fold enrichment (6-mer frequency, TF over GST control)"
same,binding signal,ELF4,"1.33 fold enrichment (6-mer frequency, TF over GST control)"
same,binding signal,ELK4,"1.34 fold enrichment (6-mer frequency, TF over GST control)"
same,binding signal,ETV2,"1.32 fold enrichment (6-mer frequency, TF over GST control)"
same,binding signal,ELF3,"1.48 fold enrichment (6-mer frequency, TF over GST control)"
same,binding signal,CRX,"1.12 fold enrichment (6-mer frequency, TF over GST control)"
same,binding signal,ETV1,"1.24 fold enrichment (6-mer frequency, TF over GST control)"

# — article PMC7862700, “An all-to-all approach to the identification of sequence-specific readers for epigenetic DNA modifications on cytosine”
